According to the supplement of paper PMC6555819:

Columns and labels:
Test in all cases: PBM binding z-score (relative to random genomic background probes); higher = stronger binding; sequences stand for … in GC…GCGATTGACAGCGTAGAATGAAGG
[1] = system: FXR:RXRa (NR concentration 270 nM, RXRa partner concentration 90 nM)
Method in brief: (§1)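 Probes were double-stranded and carried 34-nt variable regions with direct-repeat seeds, single-nucleotide variants, half-site ablations and random human genomic background sequences, printed on custom Agilent 4×180K protein-binding microarrays. Arrays were incubated 1 h with ligand-free nuclear receptor dimers in PBS pH 7.4, 2% milk, 0.02% Triton X-100, 1 mM DTT, 0.2 mg/mL BSA and 0.4 mg/ml salmon testes DNA. Antibodies against each partner (one per run) detected binding, and scanned fluorescence was regression-normalized. Binding z-scores use the random background probes as reference.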

[2] = system: LXRa:RXRa (NR concentration 270 nM, RXRa partner concentration 90 nM)
Method in brief: as §1

[3] = system: LXRa homodimer (NR concentration 270 nM)
Method in brief: as §1

[4] = system: LXRb:RXRa (NR concentration 270 nM, RXRa partner concentration 90 nM)
Method in brief: as §1

[5] = system: LXRb homodimer (NR concentration 270 nM)
Method in brief: as §1

[6] = system: PPARa:RXRa (NR concentration 270 nM, RXRa partner concentration 90 nM)
Method in brief: as §1

[7] = system: PPARg:RXRa (NR concentration 180 nM, RXRa partner concentration 90 nM)
Method in brief: as §1

[8] = system: PPARg:RXRa 270nM:90nM, anti-RXR (NR concentration 270 nM, RXRa partner concentration 90 nM)
Method in brief: as §1

[9] = system: PPARg:RXRa 30nM:10nM, anti-RXR (NR concentration 30 nM, RXRa partner concentration 10 nM)
Method in brief: as §1

[10] = system: PPARg:RXRa 90nM:30nM, anti-RXR (NR concentration 90 nM, RXRa partner concentration 30 nM)
Method in brief: as §1

[11] = system: PPARg:RXRa DBDmut IVT, anti-RXR (DBD mutation: RXRa K156A/R161A, NR concentration 270 nM, RXRa partner concentration 90 nM)
Method in brief: as §1

[12] = system: PPARg:RXRa IVT, anti-PPARg (NR concentration 270 nM, RXRa partner concentration 90 nM)
Method in brief: as §1

[13] = system: PPARg DBDmut:RXRa IVT, anti-PPARg (DBD mutation: PPARg1 K132A/R137A, NR concentration 270 nM, RXRa partner concentration 90 nM)
Method in brief: as §1

[14] = system: PPARg DBDmut IVT, anti-PPARg (DBD mutation: PPARg1 K132A/R137A, NR concentration 270 nM)
Method in brief: as §1

[15] = system: PPARg homodimer (NR concentration 180 nM)
Method in brief: as §1

[16] = system: PXR:RXRa (NR concentration 270 nM, RXRa partner concentration 90 nM)
Method in brief: as §1

[17] = system: PXR homodimer (NR concentration 270 nM)
Method in brief: as §1

[18] = system: RARa:RXR (NR concentration 270 nM, RXRa partner concentration 90 nM)
Method in brief: as §1

[19] = system: RARa homodimer (NR concentration 270 nM)
Method in brief: as §1

[20] = system: RARb:RXRa (NR concentration 270 nM, RXRa partner concentration 90 nM)
Method in brief: as §1

CCTTACGGGTCAAGGTTCTAGCACGGGTGGTACG
PBM binding z-score [1]: 5.14 | PBM binding z-score [2]: 3.35 | PBM binding z-score [3]: -0.039 | PBM binding z-score [4]: 2.64 | PBM binding z-score [5]: -0.204 | PBM binding z-score [6]: 4.86 | PBM binding z-score [7]: 4.7 | PBM binding z-score [8]: 5.18 | PBM binding z-score [9]: 2.28 | PBM binding z-score [10]: 4.24 | PBM binding z-score [11]: 1.5 | PBM binding z-score [12]: 3.25 | PBM binding z-score [13]: 0.0121 | PBM binding z-score [14]: -0.395 | PBM binding z-score [15]: 2.56 | PBM binding z-score [16]: 2.98 | PBM binding z-score [17]: -0.35 | PBM binding z-score [18]: 3.97 | PBM binding z-score [19]: 0.251 | PBM binding z-score [20]: 4.05

CAAACTAGGTCAAAGGTCCAAGTCGAGCCAACCA
PBM binding z-score [1]: 5.12 | PBM binding z-score [2]: 4.21 | PBM binding z-score [3]: 0.693 | PBM binding z-score [4]: 3.08 | PBM binding z-score [5]: 0.0587 | PBM binding z-score [6]: 6.27 | PBM binding z-score [7]: 12.8 | PBM binding z-score [8]: 10.1 | PBM binding z-score [9]: 12.4 | PBM binding z-score [10]: 12.2 | PBM binding z-score [11]: 8.79 | PBM binding z-score [12]: 8.36 | PBM binding z-score [13]: 1.57 | PBM binding z-score [14]: 1.19 | PBM binding z-score [15]: 3.75 | PBM binding z-score [16]: 3.24 | PBM binding z-score [17]: 0.0421 | PBM binding z-score [18]: 5.03 | PBM binding z-score [19]: 0.553 | PBM binding z-score [20]: 4.19

ATCGAAAGGTCGATGGTGAGTATACCCACCCGAA
PBM binding z-score [1]: 3.01 | PBM binding z-score [2]: 2.38 | PBM binding z-score [3]: -0.15 | PBM binding z-score [4]: 1.83 | PBM binding z-score [5]: 0.391 | PBM binding z-score [6]: 3.29 | PBM binding z-score [7]: 1.48 | PBM binding z-score [8]: 1.85 | PBM binding z-score [9]: 0.714 | PBM binding z-score [10]: 1.02 | PBM binding z-score [11]: -0.671 | PBM binding z-score [12]: 0.8 | PBM binding z-score [13]: 0.684 | PBM binding z-score [14]: 0.102 | PBM binding z-score [15]: 1.04 | PBM binding z-score [16]: 1.51 | PBM binding z-score [17]: -0.361 | PBM binding z-score [18]: 2.18 | PBM binding z-score [19]: 0.322 | PBM binding z-score [20]: 3.03

CCTCGGAGGACAGAAAGTCAGAGCTGTCCGCTTT
PBM binding z-score [1]: -0.421 | PBM binding z-score [2]: -0.464 | PBM binding z-score [3]: -0.45 | PBM binding z-score [4]: -1.05 | PBM binding z-score [5]: -0.903 | PBM binding z-score [6]: -0.745 | PBM binding z-score [7]: -0.796 | PBM binding z-score [8]: -0.982 | PBM binding z-score [9]: -1.28 | PBM binding z-score [10]: -1.14 | PBM binding z-score [11]: -0.616 | PBM binding z-score [12]: -1.05 | PBM binding z-score [13]: -1.75 | PBM binding z-score [14]: -1.4 | PBM binding z-score [15]: -0.952 | PBM binding z-score [16]: -0.859 | PBM binding z-score [17]: -0.619 | PBM binding z-score [18]: -0.54 | PBM binding z-score [19]: -0.769 | PBM binding z-score [20]: 0.221

ATCGAAAGGCCGAGGTGAGTATAGAGAAAGGGAA
PBM binding z-score [1]: 0.0206 | PBM binding z-score [2]: -0.227 | PBM binding z-score [3]: -0.447 | PBM binding z-score [4]: -0.337 | PBM binding z-score [5]: -0.455 | PBM binding z-score [6]: -0.0261 | PBM binding z-score [7]: 0.313 | PBM binding z-score [8]: -0.133 | PBM binding z-score [9]: -0.0137 | PBM binding z-score [10]: -0.154 | PBM binding z-score [11]: -0.777 | PBM binding z-score [12]: 0.581 | PBM binding z-score [13]: -0.257 | PBM binding z-score [14]: 0.0911 | PBM binding z-score [15]: 0.14 | PBM binding z-score [16]: -0.348 | PBM binding z-score [17]: 0.0633 | PBM binding z-score [18]: 0.0364 | PBM binding z-score [19]: -0.273 | PBM binding z-score [20]: 1.53

CCGACTGGTGCAAGGTTACCATAACGCACAGCCA
PBM binding z-score [1]: -0.035 | PBM binding z-score [2]: 0.459 | PBM binding z-score [3]: -0.262 | PBM binding z-score [4]: 0.654 | PBM binding z-score [5]: -1.22 | PBM binding z-score [6]: 0.831 | PBM binding z-score [7]: 0.89 | PBM binding z-score [8]: 0.462 | PBM binding z-score [9]: -0.236 | PBM binding z-score [10]: 0.039 | PBM binding z-score [11]: -0.528 | PBM binding z-score [12]: -0.0659 | PBM binding z-score [13]: -0.402 | PBM binding z-score [14]: -0.928 | PBM binding z-score [15]: 0.54 | PBM binding z-score [16]: 0.357 | PBM binding z-score [17]: -0.288 | PBM binding z-score [18]: 0.554 | PBM binding z-score [19]: 0.0426 | PBM binding z-score [20]: 0.894

GCTAGTAGGCCATTTGGGTCACTCAATGACGGGC
PBM binding z-score [1]: -0.0419 | PBM binding z-score [2]: -0.00892 | PBM binding z-score [3]: -0.666 | PBM binding z-score [4]: -0.044 | PBM binding z-score [5]: -0.894 | PBM binding z-score [6]: 1.98 | PBM binding z-score [7]: 2.27 | PBM binding z-score [8]: 2.41 | PBM binding z-score [9]: 0.459 | PBM binding z-score [10]: 1.79 | PBM binding z-score [11]: 5.94 | PBM binding z-score [12]: 5.02 | PBM binding z-score [13]: -0.157 | PBM binding z-score [14]: -0.997 | PBM binding z-score [15]: 0.311 | PBM binding z-score [16]: 0.202 | PBM binding z-score [17]: -0.242 | PBM binding z-score [18]: 0.598 | PBM binding z-score [19]: -0.704 | PBM binding z-score [20]: 1.47
